{
  "source": "the supplement of paper PMC11219838",
  "note": "Values without a mark were called inactive.",
  "data": [
    {"system": "Caenorhabditis elegans dauer (daf-2(e1370))", "experiment": "proportion of mobile C. elegans dauer larvae relative to DMSO control (fraction of DMSO control); higher = more viable, less nematicidal, active = 0.63 or less; extreme values may be limits of the assay", "settings": "60 µM; 5 days; temperature: 20 °C", "experimental": "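DODA library (846 commercial 1,3,4- and 1,2,4-oxadiazole compounds plus commercial nematicide controls) screened at a single dose of 60 µM (0.6% DMSO) in 96-well plates, two biological replicates. Read-outs: C. elegans N2 L1 survival/reproduction score at day 6, 20 °C (0: 0-10 worms, 1: 11-20, 2: 21-50, 3: >50, 4: overgrown/starved). C. elegans daf-2 dauer, D. dipsaci and M. hapla J2 mobility at day 5, 20 °C, and P. penetrans mobility at day 5, 20 °C, each relative to DMSO controls. M. hapla egg hatching at day 12, 25 °C, relative to the mean of 8 DMSO wells on the same plate.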", "values": [
      {"compound": "COc1ccccc1CC(=O)Nc1ccc(-c2noc(-c3ccc(Cl)cc3)n2)cc1", "proportion of mobile C. elegans dauer larvae": 1},
      {"compound": "Brc1ccccc1-c1nc(-c2ccccc2)no1", "proportion of mobile C. elegans dauer larvae": 0.676},
      {"compound": "CCOc1ccccc1-c1nnc(SCc2ccccc2)o1", "proportion of mobile C. elegans dauer larvae": 1},
      {"compound": "Fc1ccc(OCc2nc(-c3ccc(Cl)cc3)no2)cc1", "proportion of mobile C. elegans dauer larvae": 1},
      {"compound": "Cc1ccc(OCc2nc(-c3ccc(Cl)cc3)no2)c(C)c1", "proportion of mobile C. elegans dauer larvae": 1},
      {"compound": "Cn1c(SCc2cccc(F)c2)nnc1-c1ccco1", "proportion of mobile C. elegans dauer larvae": 1},
      {"compound": "COc1nc(-c2ccc(Cl)cc2)ccc1-c1noc(C)n1", "proportion of mobile C. elegans dauer larvae": 1},
      {"compound": "CC(=O)c1cccc(NC(=O)CSc2nnc(-c3ccccc3)o2)c1", "proportion of mobile C. elegans dauer larvae": 1},
      {"compound": "CCOc1nc(-c2ccc(C)cc2)ccc1-c1noc(-c2ccc(F)cc2)n1", "proportion of mobile C. elegans dauer larvae": 1},
      {"compound": "Cc1ccc(NC(=O)CSc2nnc(-c3ccccc3)o2)cc1F", "proportion of mobile C. elegans dauer larvae": 1},
      {"compound": "CCCOc1ccc(-c2ccc(-c3nc(-c4ccccn4)no3)cc2)cc1", "proportion of mobile C. elegans dauer larvae": 1},
      {"compound": "CCc1cccc(CC)c1NC(=O)CSc1nnc(-c2ccccc2OC)o1", "proportion of mobile C. elegans dauer larvae": 1},
      {"compound": "Clc1ccccc1OCc1nc(-c2ccc(Br)cc2)no1", "proportion of mobile C. elegans dauer larvae": 1},
      {"compound": "CCCCc1nc(-c2ccc(-c3ccc(C)cc3)nc2OC)no1", "proportion of mobile C. elegans dauer larvae": 1},
      {"compound": "Cc1cc(Cl)ccc1OCc1nc(-c2ccncc2)no1", "proportion of mobile C. elegans dauer larvae": 1},
      {"compound": "CC(Sc1nnc(-c2ccc(C(C)(C)C)cc2)o1)C(=O)Nc1nccs1", "note": "(stereo not given)", "proportion of mobile C. elegans dauer larvae": 1},
      {"compound": "COc1ccc(-c2noc(-c3ccc(Cl)cc3Cl)n2)cc1", "proportion of mobile C. elegans dauer larvae": 1},
      {"compound": "COc1ccc(CCC(=O)Nc2ccc(-c3noc(COc4ccccc4C)n3)cc2)cc1", "proportion of mobile C. elegans dauer larvae": 1},
      {"compound": "N#Cc1ccccc1CSc1nnc(-c2ccco2)o1", "proportion of mobile C. elegans dauer larvae": 0.85},
      {"compound": "Cc1cc(OCc2nc(-c3ccccc3)no2)cc(C)c1Cl", "proportion of mobile C. elegans dauer larvae": 1},
      {"compound": "Cc1cc(OCc2nc(-c3ccc(NC(=O)c4ccc5c(c4)OCO5)cc3)no2)ccc1Cl", "proportion of mobile C. elegans dauer larvae": 1},
      {"compound": "c1coc(-c2nnc(-c3ccco3)o2)c1", "proportion of mobile C. elegans dauer larvae": 1},
      {"compound": "O=C(NCc1cccnc1)c1ccccc1-c1nc(-c2ccccc2Cl)no1", "proportion of mobile C. elegans dauer larvae": 1},
      {"compound": "CCOc1ccc(-c2nc(-c3ccc(Cl)cc3)no2)cc1", "proportion of mobile C. elegans dauer larvae": 1},
      {"compound": "COc1ccc(C)cc1NC(=O)CSc1nnc(-c2ccc(Br)cc2)o1", "proportion of mobile C. elegans dauer larvae": 1},
      {"compound": "Cc1ccc(-c2noc(-c3ccc(C)cc3C)n2)cc1", "proportion of mobile C. elegans dauer larvae": 1},
      {"compound": "COc1ccc(Cl)cc1-c1noc(-c2ccccc2C)n1", "proportion of mobile C. elegans dauer larvae": 1},
      {"compound": "Cc1cccc(OCc2nc(-c3ccccc3)no2)c1", "proportion of mobile C. elegans dauer larvae": 1},
      {"compound": "Cc1cc(Br)ccc1OCc1nc(-c2ccccn2)no1", "proportion of mobile C. elegans dauer larvae": 1},
      {"compound": "COc1ccc(-c2noc(-c3cccc(F)c3)n2)cc1", "proportion of mobile C. elegans dauer larvae": 1},
      {"compound": "COc1ccc(-c2nnc(SCC(=O)Nc3ccc(Cl)cc3Cl)o2)cc1", "proportion of mobile C. elegans dauer larvae": 1},
      {"compound": "Cc1ccccc1OCc1nc(-c2cccc(C(F)(F)F)c2)no1", "proportion of mobile C. elegans dauer larvae": 1},
      {"compound": "COc1ccc(Cl)cc1-c1noc(-c2ccc(Cl)cc2)n1", "proportion of mobile C. elegans dauer larvae": 1},
      {"compound": "O=C(CSc1nnc(-c2ccco2)o1)Nc1ccccc1F", "proportion of mobile C. elegans dauer larvae": 1},
      {"compound": "O=C(Nc1cccnc1)c1ccccc1-c1nc(-c2ccc(Cl)cc2)no1", "proportion of mobile C. elegans dauer larvae": 1},
      {"compound": "CCOc1ccccc1-c1nnc(SCC(=O)Nc2ccccc2)o1", "proportion of mobile C. elegans dauer larvae": 1},
      {"compound": "Cc1ccc(-c2noc(COc3ccccc3Cl)n2)cc1", "proportion of mobile C. elegans dauer larvae": 1},
      {"compound": "Cc1cc(Cl)ccc1OCc1nc(-c2cccnc2)no1", "proportion of mobile C. elegans dauer larvae": 1},
      {"compound": "O=C(CSc1nnc(-c2ccccc2)o1)Nc1ccc2ccccc2c1", "proportion of mobile C. elegans dauer larvae": 1},
      {"compound": "CCOc1ccc(-c2nc(-c3cccnc3)no2)cc1OCC", "proportion of mobile C. elegans dauer larvae": 1}
    ]}
  ]
}
